In PubChem BioAssay AID602314 (ICCB-Longwood Screening Facility, Harvard Medical School, 2012) one finds inhibition data, which are given here for 10 compounds.

Out of some 84,000 compounds screened, about 110 (0.13%) were called active. No stated cut-off is given here; in the data, active means inhibition above about 30% (passing the limit was not always enough); inactive means the rest. The sample as a whole holds a higher share of actives than the screen did.

Broadly, the inhibition is the drop in the measured response relative to a control, in per cent.

This test concerns MgrA (MarR family transcriptional regulator), Staphylococcus aureus Newman. The test is described as follows: modulators of MgrA DNA binding – biochemical, S. aureus Newman, fluorescence polarization, primary screen (AID 602314).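 Further: 0% = protein plus DNA without compound and 100% = DNA alone without protein; higher means less MgrA bound to DNA so lower polarization.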 The conditions noted are these: stronger effect = higher value, concentration not given here. On the technique in general: In fluorescence polarisation assays a small probe gives low polarisation when free and higher when bound to something large.
For the compound `CCN1C(=O)/C(=C/C=C/c2ccco2)C(=O)NC1=S`, the inhibition is 66.7% (active).
Under `O=C1NC(=O)C(C2(C3C(=O)NC(=O)NC3=O)C(=O)Nc3ccccc32)C(=O)N1` stands 1.5% (inactive); under `CCn1cc(C=C(C#N)C#N)c2ccccc21`, -2.65% (inactive); under `Cn1c([O-])c([N+](C)(C)C)c(=O)n(C)c1=O`, 0.5% (inactive).
As for `COc1cccc(N2C(=O)/C(=C/c3ccsc3)C(=O)NC2=S)c1`, the inhibition was 18.1% (inactive).
`O=C1CC(c2cccc(Br)c2)c2c(c3ccccc3oc2=O)O1` (stereo not given): the inhibition is 13.6% (inactive).
Turning to `CCN(CC)P1(=S)OC(C)(C)CC1(C)O` (stereo not given), the inhibition was 0.3% (inactive).
Under `CN1CCc2c(c(S)[nH]c(=S)c2C#N)C1` stands 77.6% (active); under `NC1=C(C(=O)OCc2ccccc2)C2(C(=O)Nc3ccc(Br)cc32)c2c(c3ccccc3oc2=O)O1` (stereo not given), -0.3% (inactive).
As for `O=C1CSC(c2ccccc2)c2c(-c3ccccc3)nn(-c3ccccc3)c2N1` (stereo not given), the figure is -0.55% (inactive).
